Measurements published in PubChem BioAssay (NCI).
The panel holds about 79,000 compounds, 15% with a hit somewhere; the sample as a whole holds those more often. Cut-off read from the data, not from the text of the source: active = growth inhibition above about 70%; inactive = the rest.

How the values were obtained:
[1] = NCI Yeast Anticancer Drug Screen. Data for the rad50 strain (AID 155);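 note: 0% = growth of vehicle-only cultures of the same strain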; settings: S. cerevisiae rad50 strain growth inhibition; at 50.0 µM; hits give high values
Summary of the method: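 A DNA repair-deficient yeast mutant serves as the test organism; compound-induced growth inhibition is calculated against vehicle-treated cells.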

[2] = NCI Yeast Anticancer Drug Screen. Data for the mec2-1 strain (AID 157); settings: S. cerevisiae mec2-1 strain, at 50.0 µM, hits give high values
Summary of the method: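 Compounds were applied to mec2-1 yeast cells. Their growth was then compared with that of vehicle-treated cultures to give growth inhibition.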

[3] = NCI Yeast Anticancer Drug Screen. Data for the sgs1 mgt1 strain (AID 161);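 note: 0% = growth of cultures given vehicle only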; settings: S. cerevisiae sgs1 mgt1 strain, at 50.0 µM, hits give high values
Summary of the method: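 This yeast growth screen uses a strain with defined DNA-repair lesions; compound-treated growth is compared with vehicle-treated growth.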

[4] = NCI Yeast Anticancer Drug Screen. Data for the cln2 rad14 strain (AID 165);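 note: 0% = growth equal to vehicle treated cultures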; settings: S. cerevisiae cln2 rad14 strain, at 50.0 µM, hits give high values
Summary of the method: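 Strain: cln2 rad14 yeast, altered in cell cycle control and DNA damage repair. Read-out: growth inhibition vs vehicle.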

[5] = NCI Yeast Anticancer Drug Screen. Data for the bub3 strain (AID 167); settings: S. cerevisiae bub3 mutant strain, at 50.0 µM, hits give high values
Summary of the method: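 Inhibition values come from growth of compound-treated mutant yeast normalised to vehicle-treated controls.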

[6] = NCI Yeast Anticancer Drug Screen. Data for the mlh1 rad18 strain (AID 175); settings: S. cerevisiae mlh1 rad18 strain growth inhibition; at 50.0 µM; hits give high values
Summary of the method: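 A repair-deficient yeast strain is exposed to test compound, and growth is scored relative to vehicle-treated controls.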

Measured: growth inhibition

O=[N+]([O-])c1ccc(CS(=O)(=O)O)cc1
inactive: [1] 6.25% | [2] -9.05% | [3] -6.4% | [4] -15.1% | [5] 8.8% | [6] -5.6%

COc1ccc([N+](=O)[O-])cc1NC(=O)c1ccc(Cl)cc1
inactive: [1] 12% | [2] 29.7% | [3] 35.6% | [4] 16.9% | [5] 28% | [6] 34.8%

COc1ccc(C(C#N)N2CCCN(C(C#N)c3ccc(OC)cc3)C2c2ccccc2)cc1 (stereo not given)
inactive: [1] -2.1% | [2] 2.95% | [3] -9.05% | [4] -0.2% | [5] -0.1% | [6] 7.1%

COC(=O)C1C(=O)c2ccccc2C(C)C1c1ccccc1C (stereo not given)
inactive: [1] 5% | [2] 41.4% | [3] 26.2% | [4] 4.15% | [5] 55.8% | [6] 27.6%

COc1ccccc1N1C(Cl)C(=O)C1c1c[nH]c2ccccc12 (stereo not given)
inactive: [1] 26.9% | [2] -40.3% | [3] -28.7% | [4] 4.4% | [5] -26.6% | [6] -34.9%

COC(=O)C(NC(=O)c1ccccc1)C(C)=O (stereo not given)
inactive: [1] 9.5% | [2] -0.7% | [3] -3.4% | [4] -35.4% | [5] -16.9% | [6] 10%

CC(=O)NNc1nc(C)c(C(/C=C/c2ccccc2O)=N/NC(=O)c2ccncc2)s1
inactive: [1] 6.9% | [2] 5.5% | [3] 16.1% | [4] 26.6% | [5] 17.5% | [6] 22.2%

COC(=O)c1cc(OC)c(O)c(OC)c1
inactive: [1] -1.3% | [2] -0.4% | [3] 16.6% | [4] -12.3% | [5] 4.05% | [6] -19.9%

CCC12CC(=O)CCC1CCc1ccc(OC)c(OC)c12 (stereo not given)
inactive: [1] -14.6% | [2] 15.9% | [3] -2.4% | [4] -7.2% | [5] 18.4% | [6] 22.2%

CCCCCCCCc1cc(CN(C)C)c(O)c(C(C)(C)CC(C)(C)C)c1
inactive: [1] -13.7% | [2] 2.35% | [3] 27.3% | [4] 16.7% | [5] 16% | [6] 8.3%

O=C(CCCSCCCC(=O)N/N=C/c1ccccc1O)N/N=C\c1ccccc1O
inactive: [1] 4.7% | [2] -0.5% | [3] 4.95% | [4] 0.75% | [5] 6.65% | [6] 19.8%

Cc1ccc(N=Nc2c(O)n(C)c(=O)n(C)c2=O)cc1C
inactive: [1] -8.3% | [2] -5.7% | [3] -17.2% | [4] 3.95% | [5] -18.6% | [6] -12.8%

O=C1OC(c2ccc([N+](=O)[O-])cc2)=N/C1=C\c1cc(Br)ccc1O
inactive: [1] 52.8% | [2] 28.5% | [3] 49.7% | [4] 64.3% | [5] 50.4% | [6] 35%

O=C(O)CCC(NC(=O)/C(=C/c1ccccc1)NC(=O)c1ccccc1)C(=O)O (stereo not given)
inactive: [1] 4.8% | [2] 6.55% | [3] 31% | [4] 8.75% | [5] 18.2% | [6] -10.4%

COc1ccccc1OCc1nnc(SCC(=O)O)n1-c1ccccc1
inactive: [1] 3.75% | [2] 3.4% | [3] 2.45% | [4] 11.6% | [5] 8.4% | [6] 27.9%

Cn1c(=O)n2n(c1=O)C1C=CC2C2C=C(c3ccccc3)C21 (stereo not given)
inactive: [1] -18.4% | [2] -1.35% | [3] -0.8% | [4] 1.75% | [5] 36.5% | [6] 0.3%

C=C1c2[nH]c3ccccc3c2CC(C(=O)O)N1C(O)c1ccc(S(=O)(=O)O)cc1 (stereo not given)
inactive: [1] 11.5% | [2] -7.95% | [3] -3.5% | [4] -45.6% | [5] -8.05% | [6] 3.75%

CCC(C)(C)c1ccc(OCCOc2ccc(C(=O)O)cc2[N+](=O)[O-])cc1
inactive: [1] -4.1% | [2] 12.2% | [3] -3.9% | [4] -17.6% | [5] -6.6% | [6] -20.1%

O=C(OCCNC(=O)N1CCOCC1)OCCNC(=O)N1CCOCC1
inactive: [1] -16.8% | [2] -2% | [3] -8.55% | [4] 40.6% | [5] -3.2% | [6] 11.3%

COc1cc(CC2COC(=O)[C@@H]2Cc2ccc(O)c(OC)c2)ccc1O (stereo not given in full)
inactive: [1] -29.7% | [2] -18.9% | [3] -23.4% | [4] 1.25% | [5] 6.55% | [6] 3.1%
